This passage reports Potency, activity and activity change, negative = inhibition results from PubChem BioAssay (NCATS).

Assay [1] is described as follows: NCATS anti-infectives library activity on HEK293 viability as a counter-qHTS vs the C. elegans viability qHTS (AID 1745854). The method in brief: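 Compounds were acoustically plated (several concentrations, 1:5, final up to 41.7 uM), then 1500 HEK293 cells added per well and incubated 24 hr at 37C, 5% CO2. CellTiter-Glo was added and luminescence read after 10 min.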

In assay [2] the target is Catechol O-methyltransferase (Homo sapiens) (UniProt P21964). Description: Confirmatory Screen for Target Class Profiling of Small Molecule Inhibitors of Methyltransferases (AID 1745852; calls by dose curve; on activity change, negative = inhibition: on the % scale 0 is the no-effect control and ±100 the full control effect). Particulars: MTase-Glo luminescence, SAH detection, recombinant enzyme; measured here: COMT max response; stronger effect = lower value.
Assay [3] has as its target Guanidinoacetate N-methyltransferase (Homo sapiens) (UniProt Q14353). Described as above. Particulars: activity change, negative = inhibition: at 57.3 µM (top of the series) unless noted.
Assay [4] deals with Nicotinamide N-methyltransferase (Homo sapiens) (UniProt P40261). Described as above. Conditions: MTase-Glo luminescence, SAH detection, recombinant enzyme; measured here: NNMT max response; stronger effect = lower value.
Assay [5] addresses Phenylethanolamine N-methyltransferase (Homo sapiens) (UniProt P11086). The assay is described as above. Particulars: MTase-Glo luminescence, SAH detection, recombinant enzyme; measured here: PNMT max response; stronger effect = lower value.
The target of assay [6] is Glutathione peroxidase 1 (Homo sapiens) (UniProt P07203). As to the kind of experiment: Primary qHTS Assay for Inhibitors of Recombinant Selenoprotein Glutathione Peroxidase 1 (GPX1) (AID 1845191). Further: nearly all actives have a fitted effect of over 65% in size. The essentials:
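10 nM GPX1 + cpd, 30 min RT; start w/ 1 mM GSH, 0.5 mM cumene hydroperoxide, 0.5 mM NADPH, 100 nM GR, 0.01% BSA; buffer 50 mM Tris-HCl pH 7.5, 2 mM EDTA, 150 mM NaCl; Fl 340/450, 0 & 15 min.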

Molecules are shown by their SMILES. Results filed as inconclusive are left out. Active and inactive are the calls of the source. Unless noted, the call rests on the fitted dose curve; in most records, active means well fitted curve in the direction sought with a large enough effect; inconclusive means small, poorly fitted or top-dose-only effect, or another doubt; inactive means no such curve, though single readings can be large; an effect the other way counts as inactive or inconclusive.
Potency means the concentration at half of the fitted maximal effect.

Sequence of Glutathione peroxidase 1 (Homo sapiens) (P07203 whole entry, looked up): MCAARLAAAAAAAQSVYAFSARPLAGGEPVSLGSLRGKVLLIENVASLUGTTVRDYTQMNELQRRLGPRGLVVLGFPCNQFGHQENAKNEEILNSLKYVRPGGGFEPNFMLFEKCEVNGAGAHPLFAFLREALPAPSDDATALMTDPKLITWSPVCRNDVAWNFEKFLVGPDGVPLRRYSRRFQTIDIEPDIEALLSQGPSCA
Sequence of Catechol O-methyltransferase (Homo sapiens) (P21964 whole entry, looked up): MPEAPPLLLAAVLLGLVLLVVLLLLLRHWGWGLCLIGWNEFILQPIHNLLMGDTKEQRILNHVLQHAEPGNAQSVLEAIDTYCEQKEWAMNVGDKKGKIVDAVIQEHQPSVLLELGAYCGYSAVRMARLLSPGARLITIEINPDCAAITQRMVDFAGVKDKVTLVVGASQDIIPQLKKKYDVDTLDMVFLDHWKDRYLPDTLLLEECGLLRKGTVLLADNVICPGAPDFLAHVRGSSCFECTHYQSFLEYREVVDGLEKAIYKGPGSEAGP
Sequence of Phenylethanolamine N-methyltransferase (Homo sapiens) (P11086 whole entry, looked up): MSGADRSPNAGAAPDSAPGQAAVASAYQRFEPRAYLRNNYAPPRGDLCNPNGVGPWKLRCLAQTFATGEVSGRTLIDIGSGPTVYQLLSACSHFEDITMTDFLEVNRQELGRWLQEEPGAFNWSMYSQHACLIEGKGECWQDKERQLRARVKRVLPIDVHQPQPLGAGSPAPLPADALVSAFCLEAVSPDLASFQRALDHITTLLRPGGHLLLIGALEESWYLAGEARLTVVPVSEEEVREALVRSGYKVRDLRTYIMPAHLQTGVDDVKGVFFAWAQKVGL
Sequence of Nicotinamide N-methyltransferase (Homo sapiens) (P40261 whole entry, looked up): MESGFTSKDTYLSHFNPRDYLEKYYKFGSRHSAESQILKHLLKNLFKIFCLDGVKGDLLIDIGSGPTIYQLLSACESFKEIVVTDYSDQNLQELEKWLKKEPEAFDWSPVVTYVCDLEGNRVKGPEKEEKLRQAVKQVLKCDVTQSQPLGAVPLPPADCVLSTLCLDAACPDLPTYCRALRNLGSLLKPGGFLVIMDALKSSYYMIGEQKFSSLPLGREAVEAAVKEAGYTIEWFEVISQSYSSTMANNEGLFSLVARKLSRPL

For the compound `O=C(O)c1cc(-c2ccc(/C=C3\SC(=S)N(Cc4ccccc4)C3=O)o2)ccc1Cl`, the Potency entry in assay [1] is “inactive”.

For `CCOC(=O)c1ccc(NC(=O)Cn2c(=O)oc3cc(S(=O)(=O)N4CCCC4)ccc32)cc1`, the activity in assay [2] is -7.51%; in assay [4], -9.52%; in assay [5] it was -37.8%. The activity change, negative = inhibition in assay [3] is -4.51%.

For `COc1ccc(C2CC(=O)c3cc(-c4nc(-c5cccc([N+](=O)[O-])c5)cs4)c(=O)n(-c4ccccc4N)c3C2)cc1` (stereo unspecified), the activity in assay [2] is -0.514%; in assay [4], -5.71%; in assay [5] it was -5.29%. Moreover, in assay [3], the activity change, negative = inhibition was -4.17%. Also, the Potency entry in assay [6] was “inactive”.

As for `COC(=O)c1cc2n(n1)CC(C)(C(=O)NC1CCC(C)CC1)N(Cc1ccc(OC)cc1OC)C2=O` (stereo unspecified), the activity in assay [2] is -11.6%; in assay [4] it was -66.9%; in assay [5], -13.3%. In assay [3], the activity change, negative = inhibition was -7.55%.

`O=C(c1ccc2c(=O)nc3c(-c4ccc(Cl)cc4)n[nH]n3c2c1)N1CCN(Cc2ccccc2)CC1`: the values for the activity in assay [2], in assay [4] and in assay [5] were -8.28%, -22.4% and -11.1%, respectively. Further, the activity change, negative = inhibition in assay [3] stood at 1.01%.

Turning to `COc1cc2nc(N3CCCCC3)nc(NC3CCN(C)CC3)c2cc1OC`, the activity in assay [2] was 1.4%; in assay [4], -11.7%; in assay [5], -7.42%. Also, the activity change, negative = inhibition in assay [3] amounted to 3.17%. The Potency in assay [6] is 18 µM (active).

Turning to `COc1ccc2cc1Oc1ccc(cc1)C[C@H]1c3cc(c(OC)cc3CCN1C)Oc1c(O)c(OC)cc3c1[C@H](C2)N(C)CC3`, the Potency entry in assay [1] is “inactive”.

Consider `Cn1cnc(CN2CCNc3cc(Nc4ccccc4)ncc3C2)c1`, for which the activity in assay [2] was 7.14%; in assay [4], 4.88%; in assay [5], -5.41%. In assay [3], the activity change, negative = inhibition was determined as 2.31% [at 85.7 µM].

Regarding `COc1ccc2cc(CNc3ccc(C)cc3)c(=O)n(CC(=O)Nc3cccc(C(F)(F)F)c3)c2c1`, the activity in assay [2] was -6.71%; in assay [4], -13.5%; in assay [5], -7.35%. Also, the activity change, negative = inhibition in assay [3] is -9.44%. Further, in assay [6], the Potency entry was “inactive”.

Turning to `CC(C)CS(=O)(=O)c1oc(-c2ccc(F)cc2)nc1S(=O)(=O)c1ccccc1`, the Potency in assay [1] is 3.98 µM (active).

Consider `O=C(O)c1ccc(Nc2nc3ccccc3n3cnnc23)cc1`, for which the activity in assay [2] was -82.3%; in assay [4], -79.6%; in assay [5], -46%. Also, the Potency in assay [3] is 19.3 µM (active).

For the compound `Cc1ccccc1Sc1ccc(/C=C2\SC(=S)NC2=O)cc1[N+](=O)[O-]`, the activity was -5.04% in assay [2], -72.5% in assay [4] and -30.1% in assay [5]. In addition, the Potency in assay [3] was 42.9 µM (active). In addition, the Potency result in assay [6] is “inactive”.

For `CCCC1c2cccn2CCN1C(=O)Nc1cc(Cl)c(OC)cc1OC` (stereo unspecified), the activity in assay [2] is -9.49%; in assay [4] it was -17.5%; in assay [5], -8.84%. For the same compound, the activity change, negative = inhibition in assay [3] is -6.89%.

For the compound `Nc1ccccc1NC(=O)c1cnccn1`, in assay [1], the Potency entry is “inactive”.

For `CCOc1c(CN(C)C(=O)Cn2cccc(OC)c2=O)cccc1OC`, the activity in assay [2] was 0.499%; in assay [4], -3.91%; in assay [5] it was 0.0949%. Further, the activity change, negative = inhibition in assay [3] was -5.47%.

For the compound `Cn1ccc(Nc2cc3c(cn2)CN(CCc2ccccc2)CCN3)n1`, the activity in assay [2] is -0.459%; in assay [4] it was -5.86%; in assay [5], -38.8%. For the same compound, the activity change, negative = inhibition in assay [3] is -0.578% [at 85.7 µM].
